Records with an inconclusive call do not appear. A call without a number means that no potency is given here. Activity calls are given as the source filed them. Calls come from the whole dose curve; as a rule, active = well fitted inhibition curve with a large enough effect; inconclusive = small, poorly fitted or top-dose-only effect; inactive = flat fitted curve, though single readings scatter.
tested on: MCC-13; assay: qHTS assay to identify novel small-molecules to repurpose for Merkel cell carcinoma treatment (AID 1296009); conditions: MCC and control cell lines, CellTiter-Glo viability, 72 h; series mostly up to 46 µM; note: nearly all actives have a fitted effect of over 60% in size
Method in brief: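 Cell viability measured by CellTiter-Glo following 72 hr compound treatment at 37 degree celsius, with NPC and MIPE libraries tested in 8- and 11-point concentration series.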

Row | SMILES | Potency
1 | O=C(C=Cc1ccc(/C=C/C(=O)Nc2ccc(C3=NCCN3)cc2)cc1)Nc1ccc(C2=NCCN2)cc1 | inactive
2 | Cc1cccc(-c2nn(C(=S)Nc3ccccc3)cc2-c2ccnc3ccccc23)n1 | inactive
3 | COc1ccc2nc(S(=O)Cc3ncc(C)c(OC)c3C)[nH]c2c1 (stereo unspecified) | inactive
4 | CC(C)C[C@H](NC(=O)[C@@H](O)[C@H](N)Cc1ccccc1)C(=O)O | inactive
5 | CN(C)c1ccc(C2Nc3ccc4ccccc4c3C3=C2C(=O)CC(C)(C)C3)cc1Br (stereo unspecified) | inactive
6 | CCc1cc(Nc2nccc(-c3c(-c4ccc(OC)c(C(=O)Nc5c(F)cccc5F)c4)nc4ccccn34)n2)c(OC)cc1N1CCC(N2CCN(S(C)(=O)=O)CC2)CC1 | inactive
7 | Nc1nccc(-c2ccc3noc(-c4ccc(Cl)cc4)c3c2)n1 | inactive
8 | NC(=O)c1ccc(-c2nc(-c3ccc4c(c3)OCCO4)c(-c3ccccn3)[nH]2)cc1 | inactive
9 | O=C(C1CC1)N1CC[C@@H](Cn2c(-c3ccc(-c4ccc5occc5c4)cc3)nc3cnccc32)C1 | inactive
10 | Cc1c(CCOc2ccc(C(=O)O)cc2)c2cc(Cl)ccc2n1C(c1ccccc1)c1ccccc1 | inactive
11 | CCOC(=O)C1=C[C@]2(CC)CCCN3CCc4c(n1c1ccccc41)[C@@H]32 | inactive
12 | CC(C)(C)OC(=O)CN(Cc1ccc(Cl)cc1)Cc1ccc([N+](=O)[O-])s1 | inactive
13 | Nc1ncnc2nc(-c3ccc(N4CCOCC4)nc3)cc(-c3cccc(Br)c3)c12 | inactive
14 | Nc1cccc(S(=O)(=O)N2CCCN(S(=O)(=O)c3ccc4c(c3)OCCO4)CC2)c1 | inactive
15 | CCn1cc(C(=O)O)c(=O)c2cc(F)c(N3CCNC(C)C3)c(F)c21 (stereo unspecified) | inactive
16 | COc1ccc2c3n(c(=NC(=O)c4cccnc4)nc2c1OC)CCN3 | inactive

— PubChem BioAssay (NCATS)
